From PubChem BioAssay (NCI) come the findings set out here.

The panel holds about 83,000 compounds, 20% with a hit somewhere; the sample as a whole holds those more often.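 Each cell line was grown in a 96-well plate and treated with one concentration of compound for 48 hours. Values below 10 were considered active.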 A number with no mark means an inactive call. Activity calls are given as the source filed them.

What all share (test): NCI-60 one-dose screen, 48 h (100 = growth as untreated, 0 = no growth, -100 = all killed)
One assay deals with EKVX NSCLC. The settings on record: 10 µM unless noted.
A further assay deals with UO-31 renal. The conditions noted are these: 10 µM unless noted.
The test system of a further assay is TK-10 renal. The settings on record: 10 µM unless noted.
A further assay concerns ACHN renal. The settings on record: 10 µM unless noted.
A further assay has as its system CAKI-1 renal. The conditions noted are these: 10 µM unless noted.
A further assay concerns A498 renal. The settings on record: 10 µM unless noted.
A further assay concerns CCRF-CEM leukemia. The conditions noted are these: 10 µM unless noted.
In another assay the test system is MOLT-4 leukemia. The conditions noted are these: 10 µM unless noted.
In a further assay the test system is SR leukemia. The settings on record: 10 µM unless noted.
Another assay relates to RPMI-8226 leukemia. The settings on record: 10 µM unless noted.
In the next assay the test system is OVCAR-8 ovarian. The conditions noted are these: 10 µM unless noted.
The next assay has as its system OVCAR-5 ovarian. The conditions noted are these: 10 µM unless noted.
A further assay concerns OVCAR-4 ovarian. The conditions noted are these: 10 µM unless noted.
The test system of another assay is SK-OV-3 ovarian. The settings on record: 10 µM unless noted.
The test system of a further assay is IGROV1 ovarian. The conditions noted are these: 10 µM unless noted.
The test system of a further assay is OVCAR-3 ovarian. The conditions noted are these: 10 µM unless noted.
In another assay the test system is NCI/ADR-RES ovarian. The settings on record: 10 µM unless noted.
For another assay, the system named is SN12C renal. The conditions noted are these: 10 µM unless noted.
Another assay deals with HS 578T breast. The settings on record: 10 µM.

On to `COc1ccc(S(=O)(=O)N(C(C)=O)c2ccccc2/C=C/c2cc[n+]([O-])cc2)cc1`, for which the growth was 31.8% in the assay with EKVX NSCLC; 50% in the assay on UO-31 renal; 49.2% in the assay with TK-10 renal; 42.5% in the assay with ACHN renal; 32.7% in the assay on CAKI-1 renal; 1.32% (active) in the assay with A498 renal. Besides, the growth is 16.4% in the assay with CCRF-CEM leukemia; 22.5% with MOLT-4 leukemia; 16.4% with SR leukemia; 22.2% in the assay on RPMI-8226 leukemia; 14.9% in the assay with OVCAR-8 ovarian; 35.4% with OVCAR-5 ovarian. Besides, the growth is 42.4% in the assay with OVCAR-4 ovarian; 6.17% (active) in the assay on SK-OV-3 ovarian; 24.5% with IGROV1 ovarian; 28.2% with OVCAR-3 ovarian; 17.5% with NCI/ADR-RES ovarian.
As to `O=C(NOCCO)c1cc(CN2OCCCC2=O)c(F)c(F)c1Nc1ccc(I)cc1F`, the growth was 46% in the assay with EKVX NSCLC; 15% in the assay with UO-31 renal; 36.4% in the assay on TK-10 renal; 49.5% in the assay with ACHN renal; 40.8% in the assay on CAKI-1 renal; -33% (active) with A498 renal. For the same compound, the growth in the assay with CCRF-CEM leukemia is 101%; in the assay on MOLT-4 leukemia, 76.6%; in the assay with SR leukemia, 65.6%; with RPMI-8226 leukemia, 78.8%; in the assay on OVCAR-8 ovarian it was 52.1%; in the assay on OVCAR-5 ovarian it was 20.2%. In addition, the growth is 64.5% with OVCAR-4 ovarian; 52.3% in the assay on SK-OV-3 ovarian; 21.2% in the assay on IGROV1 ovarian; 103% in the assay on OVCAR-3 ovarian; 58.1% in the assay on NCI/ADR-RES ovarian.
As for `Cc1nc(NC(=O)N2CCC[C@H]2C(N)=O)sc1-c1ccnc(C(C)(C)C(F)(F)F)c1`, the growth in the assay with EKVX NSCLC is 41.1%; in the assay with SN12C renal, 57.7%; in the assay on UO-31 renal, 25.1%; in the assay with ACHN renal, 36.9%; with CAKI-1 renal it was 17.8%; with A498 renal, 1.67% (active). For the same compound, the growth was 35.9% with CCRF-CEM leukemia; 8.66% (active) in the assay with MOLT-4 leukemia; 26.2% with SR leukemia; 48.5% in the assay on OVCAR-8 ovarian; 36.5% in the assay on OVCAR-5 ovarian; 72% in the assay on OVCAR-4 ovarian. The growth was -25.6% (active) in the assay on SK-OV-3 ovarian, -23.5% (active) in the assay with IGROV1 ovarian, 39.1% with OVCAR-3 ovarian and 60.8% with NCI/ADR-RES ovarian.
Consider `COc1cc(N2CCC(N3CCN(C)CC3)CC2)ccc1Nc1ncnc(Nc2ccccc2S(=O)(=O)C(C)C)n1`, for which the growth is 105% in the assay with EKVX NSCLC; 107% in the assay on SN12C renal; 98.7% with UO-31 renal; 98.5% in the assay with ACHN renal; 104% in the assay on CAKI-1 renal; 114% in the assay on A498 renal. Further, the growth in the assay with CCRF-CEM leukemia is 92.9%; with MOLT-4 leukemia it was 89.9%; with SR leukemia, 12.7%; with RPMI-8226 leukemia, 101%; with OVCAR-8 ovarian it was 99.3%; in the assay with OVCAR-5 ovarian, 98.3%. Moreover, the growth was 113% in the assay on OVCAR-4 ovarian; 87.4% in the assay on SK-OV-3 ovarian; 103% in the assay with IGROV1 ovarian; 105% with OVCAR-3 ovarian; 109% with NCI/ADR-RES ovarian.
As to `CN(C)C[C@@H]1CCn2cc(c3ccccc32)C2=C(C(=O)NC2=O)c2cn(c3ccccc23)CCO1`, the growth was 30.5% in the assay with EKVX NSCLC; -59.7% (active) in the assay on SN12C renal; -49.1% (active) in the assay with UO-31 renal; -89.9% (active) in the assay on ACHN renal; -3.96% (active) with CAKI-1 renal; -4.95% (active) with A498 renal. In addition, the growth in the assay on CCRF-CEM leukemia is -0.337% (active); in the assay with MOLT-4 leukemia, -4.3% (active); in the assay on SR leukemia, -11.8% (active); in the assay on RPMI-8226 leukemia, -18.8% (active); with OVCAR-8 ovarian, -0.0404% (active); with OVCAR-5 ovarian it was -7.31% (active). In addition, the growth in the assay on OVCAR-4 ovarian is -45.9% (active); in the assay on SK-OV-3 ovarian it was 6.11% (active); in the assay on IGROV1 ovarian, -13.1% (active); in the assay with OVCAR-3 ovarian it was 1.36% (active); in the assay on NCI/ADR-RES ovarian, 6.82% (active).
Turning to `CC(C)Nc1cc(-c2c[nH]c(C(=O)N[C@H](CO)c3cccc(Cl)c3)c2)c(Cl)cn1`, the growth in the assay on EKVX NSCLC is 38.9%; in the assay with SN12C renal, 52.2%; in the assay on UO-31 renal it was 18.2%; in the assay with ACHN renal, 31%; in the assay on CAKI-1 renal, 35.3%; in the assay with A498 renal, 4.24% (active). Moreover, the growth is 26.1% in the assay on CCRF-CEM leukemia; 12.6% with MOLT-4 leukemia; 23.9% with SR leukemia; 21.8% with RPMI-8226 leukemia; 35% with OVCAR-8 ovarian; 19.5% with OVCAR-5 ovarian. Also, the growth in the assay with OVCAR-4 ovarian was 42.2%; in the assay with SK-OV-3 ovarian, 23.3%; in the assay with IGROV1 ovarian it was 18.4%; with OVCAR-3 ovarian, 75.9%; in the assay with NCI/ADR-RES ovarian, 47.9%.
With `CC(C)(C)c1cnc(CSc2cnc(NC(=O)C3CCNCC3)s2)o1`, the growth was 22.7% in the assay with EKVX NSCLC; 11.8% in the assay with SN12C renal; -4.7% (active) in the assay on UO-31 renal; 16.5% in the assay on CAKI-1 renal; -31.7% (active) with A498 renal; 7.55% (active) in the assay on CCRF-CEM leukemia. The growth in the assay on MOLT-4 leukemia is 0.905% (active); in the assay with SR leukemia, 0.401% (active); with RPMI-8226 leukemia it was -8.04% (active); in the assay on OVCAR-8 ovarian it was 5.71% (active); in the assay with OVCAR-5 ovarian, 14.9%; in the assay with OVCAR-4 ovarian it was 9.94% (active). Further, the growth in the assay on SK-OV-3 ovarian was 6.31% (active); in the assay with IGROV1 ovarian, 9.86% (active); in the assay on OVCAR-3 ovarian, 20.2%; with NCI/ADR-RES ovarian, 53%.
In the case of `Nc1c(Cl)cccc1[N+](=O)[O-]`, the growth with EKVX NSCLC was 104%; in the assay on UO-31 renal, 90.4%; in the assay on TK-10 renal, 125%; in the assay with ACHN renal, 104%; with CAKI-1 renal, 104%; in the assay on A498 renal, 101%. Also, the growth was 101% in the assay with CCRF-CEM leukemia; 99.6% with MOLT-4 leukemia; 104% with SR leukemia; 100% in the assay on RPMI-8226 leukemia; 102% in the assay with OVCAR-8 ovarian; 102% with OVCAR-5 ovarian. The growth was 111% with OVCAR-4 ovarian; 108% with SK-OV-3 ovarian; 112% with IGROV1 ovarian; 111% in the assay on OVCAR-3 ovarian; 87.8% in the assay with HS 578T breast; 102% with NCI/ADR-RES ovarian.
For the compound `CN1CC[C@H](c2c(O)cc(O)c3c(=O)cc(-c4ccccc4Cl)oc23)[C@H](O)C1`, the growth was 0.266% (active) in the assay on EKVX NSCLC; -14.1% (active) in the assay on UO-31 renal; -0.739% (active) in the assay on TK-10 renal; 4.43% (active) in the assay on ACHN renal; 10.1% in the assay on CAKI-1 renal; -54.2% (active) in the assay with A498 renal. Moreover, the growth with CCRF-CEM leukemia was 10.2%; with MOLT-4 leukemia, 1.35% (active); in the assay on SR leukemia, -0.341% (active); with RPMI-8226 leukemia it was 6.39% (active); in the assay on OVCAR-8 ovarian, 7.4% (active); in the assay on OVCAR-5 ovarian, 8.36% (active). Also, the growth with OVCAR-4 ovarian is 1.82% (active); in the assay on SK-OV-3 ovarian, 10.2%; with IGROV1 ovarian, 4.27% (active); with OVCAR-3 ovarian it was 17.4%; in the assay with NCI/ADR-RES ovarian, 2.07% (active).
`O=C1C=CC2(NN=C(c3ccccc3)N2c2cccc(Cl)c2)C(Cl)=C1` (centres undefined): the growth was 67.5% in the assay on EKVX NSCLC; 84.4% with SN12C renal; 51.5% with UO-31 renal; 63.7% with ACHN renal; 79.8% in the assay on CAKI-1 renal; 83.4% in the assay with A498 renal. The growth in the assay on CCRF-CEM leukemia was 41.6%; in the assay with MOLT-4 leukemia it was 39.2%; with SR leukemia it was 67.3%; in the assay on RPMI-8226 leukemia, 58.6%; in the assay on OVCAR-8 ovarian it was 76%; with OVCAR-5 ovarian, 92.3%. Moreover, the growth in the assay with OVCAR-4 ovarian was 70.5%; in the assay on SK-OV-3 ovarian it was 70.7%; in the assay with IGROV1 ovarian it was 87.1%; in the assay with OVCAR-3 ovarian, 84.9%; in the assay with NCI/ADR-RES ovarian it was 89.7%.
For the compound `CCCCCc1ccc(C)cc1OC(=O)CCl`, the growth is 117% in the assay on EKVX NSCLC; 66.9% with UO-31 renal; 105% in the assay on TK-10 renal; 105% in the assay with ACHN renal; 91.7% in the assay on CAKI-1 renal; 105% with A498 renal. Also, the growth in the assay on CCRF-CEM leukemia was 102%; with MOLT-4 leukemia, 102%; in the assay on SR leukemia it was 109%; in the assay with RPMI-8226 leukemia, 98.5%; with OVCAR-8 ovarian, 89.1%; in the assay on OVCAR-5 ovarian it was 101%. In addition, the growth in the assay with OVCAR-4 ovarian is 109%; with SK-OV-3 ovarian, 107%; in the assay on IGROV1 ovarian, 103%; in the assay with OVCAR-3 ovarian, 122%; with HS 578T breast it was 116%; with NCI/ADR-RES ovarian, 111%.
For the compound `COC(=O)[C@H](Cc1ccccc1)NC(=O)[C@@H](OC)[C@@H]1Cc2cc3cc(OC4CC(OC5CC(O)C(O)C(C)O5)C(O)C(C)O4)c(C)c(O)c3c(O)c2C(=O)[C@H]1OC1CC(OC2CC(OC3CC(C)(O)C(O)C(C)O3)C(O)C(C)O2)C(O)C(C)O1` (some centres undefined), the growth in the assay on EKVX NSCLC is -2.04% (active); in the assay on SN12C renal, 4.42% (active); in the assay with UO-31 renal, -7.79% (active); with ACHN renal, -8.69% (active); in the assay with CAKI-1 renal, 15.3%; in the assay on A498 renal, -40.3% (active). Also, the growth in the assay with CCRF-CEM leukemia was 4.07% (active); in the assay on MOLT-4 leukemia it was -5.77% (active); in the assay with SR leukemia it was 7.89% (active); in the assay on OVCAR-8 ovarian, 7.42% (active); in the assay on OVCAR-5 ovarian it was 8.6% (active); in the assay with OVCAR-4 ovarian, 1.44% (active). The growth was 17% in the assay on SK-OV-3 ovarian; 25.5% in the assay with IGROV1 ovarian; 5.7% (active) with OVCAR-3 ovarian; -16.7% (active) with HS 578T breast; 51.6% with NCI/ADR-RES ovarian.
